The sample as a whole holds a higher share of hits than the screen did.
CRE Fsk mod: Cell signaling CRE-BLA (Fsk stim); actives 2.5% (n = 71,000); CHO CRE-bla reporter (cAMP response element driving beta-lactamase), forskolin EC10, beta-lactamase ratio; Potency, µM (series often up to 38.2 µM), for inactives: top-dose activity change, negative = inhibition, actives largely listed as activators; active = well fitted activation curve with a large enough effect in the signal ratio, with a control signal flat, not every such curve was filed as active; inconclusive = small, poorly fitted or top-dose-only effect, or effect the other way, or a change in a side signal; the % refers to the signal ratio; note: potency is the fitted concentration of half-maximal effect; % of control where 0% means no effect
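Reporter-gene assay: CHO cells with beta-lactamase behind cAMP responsive elements, co-treated with compound and EC10 NKH 477 for 3 hours at 37 degrees Celsius. Activity came from the 460/530 nm CCF4 emission ratio.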
HBB splice mod: qHTS Assay for Modulators of Hemoglobin Beta Chain Splicing. HBB splicing reporter cell assay, activation; EGFP reporter with mutant IVS2-654 intron; response scale: normalised to 500 nM splice-correcting PNA. Potency, µM (doses to about 46.1 µM), for inactives: top-dose activation, actives largely listed as activators. actives 0.06% (n = 65,000). AID 925, 2007; note: potency is the fitted concentration of half-maximal effect; 0% is about no effect
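HeLa cells stably expressing EGFP interrupted by mutant beta-globin intron 2 (IVS2-654), 500/well in 2% FCS. Treated with compound for 2 days at 37C. Splicing correction scored as total well GFP intensity (488 nm excitation, 500-520 nm emission); 500 nM antisense PNA served as control.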
ERK AVP inh: qHTS Assay for Inhibitors of the ERK Signaling Pathway using a Homogeneous Screening Assay; HEK293-V1b, vasopressin-stimulated pERK AlphaScreen; Potency, µM (highest dose often 57.5 µM), for inactives: at the top dose activity, negative = inhibition, hits mostly inhibitors; actives 0.99% (n = 72,000); AID 995, 2007; note: potency is the fitted concentration of half-maximal effect; % is set by controls: 0 for no effect and ±100 for the full control effect; nearly all actives have a fitted effect of over 55% in size
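Overnight-seeded V1b-HEK293 cells in 1% FBS got compound, then vasopressin (25 nM final, 5 min, 37C), then lysis buffer. AlphaScreen detection of phospho-ERK; activity normalized to basal and full-stimulation controls.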
IkB signaling: IkB Signaling; ABC-DLBCL IkBa-CBG/CBR dual luciferase ratio, 4 h; response scale: scaled: untreated 0%, proteasome inhibitor 100%; Potency, µM (doses to about 57.1 µM), inactives show at the highest dose IkBa stabilization activation; actives 0.04% (n = 110,000); AID 445, 2006; active = well fitted curve in the direction sought with a large enough effect in the signal ratio, not every such curve was filed as active; inconclusive = small, poorly fitted or top-dose-only effect, or a change in a side signal; the % refers to the signal ratio;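 note: potency is the fitted concentration of half-maximal effect; the direction sought is a rising ratio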
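In this assay, an IκBα–CBG68 fusion accumulates when IKK-driven degradation is blocked; native CBR normalizes for cell number. OCI-Ly3 cells were treated 4 h with compound and doxycycline, then green and red light read after Chroma-Glo addition.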
Epigenetic mod: qHTS Assay for Epigenetic Modulators; mouse C127i GFP locus derepression, cytometry, 30 h; Potency, µM (titrated, usually from 46.1 µM), without a hit: at the top dose GFP derepression (activation); actives 0.09% (n = 68,000); note: % of control where 0% means no effect
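Read-out is the number of GFP-positive cells, scored as fluorescent objects 20 to 120 um wide, reflecting derepression of a silenced CMV-GFP reporter in murine C127i cells after 30 h compound exposure at 37 C.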
The depositor's hits bear a star; ? = inconclusive; / = no result shown; [ ] = remark or other dose. Unless noted, calls come from the whole dose curve; as a rule, active = well fitted curve in the direction sought with a large enough effect; inconclusive = small, poorly fitted or top-dose-only effect, or another doubt; inactive = no such curve, though single readings can be large; an effect the other way counts as inactive or inconclusive.

SMILES	CRE Fsk mod	HBB splice mod	ERK AVP inh	IkB signaling	Epigenetic mod
Cc1ccc(CS(=O)(=O)CCC(=O)N2CCC3(CC2)OCCO3)cc1	1%	-2%	11%	1%	4%
COc1cc2cc(c1Cl)N(C)C(=O)C[C@H](OC(=O)C(C)C)[C@]1(C)O[C@@H]1[C@@H](C)[C@H]1C[C@](O)(NC(=O)O1)[C@@H](OC)/C=C\C=C(\C)C2	0.016µM*	-1%[9.22 µM]	-16%[11.5 µM]	?	6%[9.22 µM]
CN[C@H]1[C@H](C)O[C@@H](O[C@@H]2C/C=C(/C)C/C(C)=C\C=C/CC[C@@H](C)CNC(=O)/C=C\C=C/[C@H]2C)C[C@@H]1O	20%[7.6 µM]	0%[9.22 µM]	/	1%[11.4 µM]	0%[9.22 µM]
CCCCCC[C@H]1C(=O)O[C@@H](C)[C@H](NC(=O)c2cccc(NC=O)c2O)C(=O)O[C@@H](C)[C@@H]1OC(=O)CC(C)C	?	/	/	6%[11.4 µM]	0%[9.22 µM]
CCCN1CCc2cccc3c2[C@@H]1Cc1ccc(O)c(O)c1-3	-2%	1%	-4%	14%	-3%
COC(=O)c1ccccc1-n1c(C)nc2ccccc2c1=O	6%	-1%	-7%	2%	-3%
C=CCn1c(O)c(C(CC)=NCc2cc(OC)cc(OC)c2)c(=O)[nH]c1=O	10µM*	3%[1.84 µM]	?	-1%	4%
O=C(CN1CCOCC1)c1ccc2cc[nH]c2c1	-6%	0%	/	7%	/
CC(=O)N1C[C@@H]2C[C@H](C1)c1cccc(=O)n1C2	-11%	/	/	2%[11.4 µM]	-5%[9.22 µM]
CCN1C(=O)/C(=C2\C=Cc3ccccc3N2CC)OC1=S	0%	-3%	16µM*	-3%	9%
CN(C=O)CP(=O)(O)CN(C)C=O	16µM*	-2%	0%	-2%	4%
O=C(c1cc2cc3ccc(Cl)cc3nc2o1)N1CCC2(CC1)OCCO2	3.2µM*	0%	5%	-2%	1%
O=C(c1ccccc1)[C@H]1[C@H](c2ccccc2[N+](=O)[O-])N1C1CCCCC1 (stereo not given in full)	-16%[7.6 µM]	1%[9.22 µM]	11%[11.5 µM]	5µM*	-3%[9.22 µM]
O=C(c1cc(-c2cccnc2)nc2ccc(Cl)cc12)N1CCC2(CC1)OCCO2	-2%	-3%	-22%	0%	7%
CN1CSC(=S)N(C)C1	-5%	1%	-13%	4%	6.3µM*
[Cd+2].[Cl-].[Cl-]	?	-2%	-9%	4µM*	/
CN1C[C@@H](CS(=O)(=O)N(C)C)C[C@H]2c3cccc4c3c(cn4C)C[C@@H]21	5%	2%	-8%	-2%	-1%
Cc1ccc(S(=O)(=O)N(C)CCCC(=O)N2CCN(c3ccccn3)CC2)cc1	0%	/	25µM*	8%	0%
COP(=S)(OC)SCn1nnc2ccccc2c1=O	?	-2%	32µM*	-3%	/
CC[C@@H]1CN2CC[C@@H]1C[C@H]2[C@@H](O)c1ccnc2ccc(OC)cc12	-21%	/	/	-1%[11.4 µM]	-2%[9.22 µM]
COCCOC(=O)c1c(N)n(Cc2ccco2)c2nc3ccccc3nc12	/	/	/	/	11%[20.6 µM]
CCN1C[C@@]2(C)CC[C@H](O)[C@@]34[C@@H]5C[C@H]6[C@H](O)[C@@H]5[C@](O)(C[C@@H]6OC)[C@H](C[C@@H]23)[C@H]14	?	/	/	0%[11.4 µM]	0%[9.22 µM]
COc1cc2c(cc1OC)[C@]13CCN4CC5=CCO[C@@H]6CC(=O)N2[C@@H]1[C@H]6[C@@H]5C[C@H]43	10%	/	/	-1%[11.4 µM]	2%[9.22 µM]
C=CCn1c(O)c(C(CC)=NCCCO)c(=O)[nH]c1=O	23%	-1%[1.84 µM]	11%	0%	0%
Cc1cc(C)c(C(=O)CN2CCOCC2)c(C)c1	25µM*	9%[1.84 µM]	31%	9%	4%
C[C@@]12CC[C@H]3[C@@H](CCC4=CC(=O)CC[C@]43C)[C@H]1CCC2=O	4%	-1%	/	-4%	-2%
[Cl-].[Cl-].[Hg+2]	?	0%	7.9µM*	?	/
COc1cc([C@H]2c3cc4c(cc3[C@@H](O)[C@@H]3COC(=O)[C@H]23)OCO4)cc(OC)c1OC	0.013µM*	-2%[20.6 µM]	?	?	6%[20.6 µM]
